The source made the active and inactive calls. Rule for the calls: active = hit-call score of the fitted dose curve at least 0.9, where 1 is the maximum; inactive = score below 0.9.

Read-out in the assay: Actin alpha 1 (ACTA1), ACTA1 (gene 58)
In words: BSK_MyoF_ACTA1: BioMAP Diversity Plus: MyoF Assay for Actin alpha 1 (ACTA1) Biomarker Activity (AID 2284244). The conditions noted are these: primary human lung fibroblasts. As for the experimental part:
BSK_MyoF is a cell-based, multiplexed-readout assay that uses lung fibroblasts, […], with measurements taken at 24 hours after chemical dosing in a microplate: 96-well plate.BSK_MyoF_ACTA1 is an assay component measured in the BSK_MyoF assay. It measures a-SMA antibody related to regulation of gene expression using ELISA technology.Data from the assay component BSK_MyoF_ACTA1 was analyzed at the endpoint, BSK_MyoF_ACTA1, in the positive analysis fitting direction relative to DMSO as the negative control and baseline of activity. Using a type of binding reporter, gain or loss-of-signal activity can be used to understand protein changes. To generalize the intended target to other relatable targets, this assay endpoint is annotated to the 'cell adhesion molecules' intended target family, where the subfamily is 'actin'.
The levels of cell surface (or secreted, indicated by the prefix "s") biomarker endpoints were measured by ELISA. Overt cytotoxicity to cells in confluent adherent cultures (all systems other than the BT system) was assessed by measuring total protein levels using sulforhodamine B (SRB) staining in parallel cultures at the time of biomarker measurements, indicated as SRB endpoints. For proliferation assays for adherent cell types, individual cell types are cultured at sub-confluence and relative cell numbers quantified by SRB staining at time points optimized for each system (48 h: 3C and CASM3C systems; 72 h: BT and HDF3CGF systems; 96 h: SAg system). SRB was performed by staining cells with 0.1% SRB after fixation with 10% TCA and reading wells at 560 nm.Viability and proliferation of PBMC (T cells) was quantified by Alamar Blue reduction for the SAg and BT systems. For PBMC viability (referred to as PBMC Cytotoxicity within the assay endpoint names), cells were plated (75,000/well in a 96-well plate) and then chemical samples added for 1 h before addition of activators, SEB and TSST-1 (20 ng/mL final concentration each). Cells were incubated for 90 h. Then, Alamar Blue (20 uL/well) (Invitrogen, Cat DAL1100) was added for 6 h, and the plates were read with a fluorescence microplate reader at 546/580 nm (excitation/emission). For PBMC proliferation, cells were plated and activated as above but incubated for only 16 h prior to addition of Alamar Blue. Plates were read after 6 h.
Consider `CCCCCCCCCC=O`, for which the outcome was inactive.
The term AC50 denotes the concentration giving half of the maximal activity seen. Take `Cc1ccc(O)c(C(C)(C)C)c1`: the AC50 is 30.9 µM (active).
Turning to `CC(=O)Nc1ccccc1O`, the result was inactive.
With `CN(CCOc1ccc(CC2SC(=O)NC2=O)cc1)c1ccccn1` (stereo not drawn), the result was inactive.
Same read-out and setting: the entry for `CCCCCCCCC=O` is “inactive”.
With `CC1COc2ccccc2N1C(=O)C(Cl)Cl` (stereo not drawn), the AC50 is 20 µM (active).
Turning to `c1ccc2c(c1)c1cccc3ccc4cccc2c4c31`, the result was inactive.
With `O=C(O)c1cn(-c2ccc(F)cc2)c2cc(N3CCNCC3)c(F)cc2c1=O`, the outcome was inactive.
Regarding `CCCCC(CC)COCCC#N` (stereo not drawn), the result was inactive.
In the case of `C=C(C)C(=O)O[C@H]1C[C@@H]2CC[C@@]1(C)C2(C)C`, the AC50 was 33.1 µM (active).
With `CC(C)Oc1ccccc1O`, the result was inactive.
On to `BrC1CCC(Br)C(Br)CCC(Br)C(Br)CCC1Br` (stereo not drawn), for which the result was inactive.
In the case of `c1ccc2sc(SN(C3CCCCC3)C3CCCCC3)nc2c1`, the AC50 was 5.57 µM (active).
Take `O=C1CCCCCCCCCCCCCCO1`: the concentration at half-maximal activity (AC50) was 13.9 µM (active).
As to `CCc1c(C)cc(N)c(CC)c1N`, the result was inactive.
`CCn1c2ccccc2c2cc(N)ccc21`: the outcome was inactive.
On to `O=C1OC2(c3cc(Br)c(O)c(Br)c3Oc3c2cc(Br)c(O)c3Br)c2c(Cl)c(Cl)c(Cl)c(Cl)c21`, for which the AC50 is 5.23 µM (active).
With `O=P(c1ccccc1)(c1ccccc1)c1ccccc1`, the outcome was inactive.
The same measure, in the same setting: the entry for `O=C=NC1CCC(CC2CCC(N=C=O)CC2)CC1` (stereo not drawn) is “inactive”.
On to `CCCCC/C=C/C=C/C=O`, for which the AC50 was 31.6 µM (active).
For the compound `CNC[C@H](O)c1cccc(O)c1`, the outcome was inactive.
In the case of `O=[N+]([O-])c1cc(C(F)(F)F)ccc1Cl`, the result was inactive.
Take `CCCCC(CC)COC(=O)/C=C\C(=O)OCC(CC)CCCC` (stereo not drawn): the result was inactive.
As to `Nc1cc([N+](=O)[O-])ccc1Cl`, the outcome was inactive.
With `COC(=O)c1ccc(C)cc1`, the outcome was inactive.
As for `CC(C)c1ccc(C(C)C)cc1`, the result was inactive.
Regarding `N#Cc1ccc(CC(=NNC(=O)Nc2ccc(OC(F)(F)F)cc2)c2cccc(C(F)(F)F)c2)cc1`, the result was inactive.
Same read-out and setting: in the case of `C#C[C@]1(O)CC[C@H]2[C@@H]3CCC4=Cc5oncc5C[C@]4(C)[C@H]3CC[C@@]21C` it was “inactive”; in that of `CCCCCCCCCCCCCCCCCC(=O)OCC(CC)CCCC` (stereo not drawn), “inactive”.
The same measure, in the same setting: the entry for `Cc1ccc(Nc2ccc(O)c3c2C(=O)c2ccccc2C3=O)cc1` is “inactive”.
With `O=C(O)c1cn(C2CC2)c2cc(N3CCNCC3)c(F)cc2c1=O`, the outcome was inactive.
In the case of `CC(C)(COC(=O)c1ccccc1)COC(=O)c1ccccc1`, the outcome was inactive.
For `CC1CCC(C(C)CS)CC1S` (stereo not drawn), the AC50 was 9.28 µM (active).
As for `C=C[Si](OCC)(OCC)OCC`, the result was inactive.
Turning to `CC(=O)/C=C/C1=C(C)CCCC1(C)C`, the result was inactive.
On to `CC(=O)O[C@]1(C(C)=O)CC[C@H]2[C@@H]3C[C@H](C)C4=CC(=O)CC[C@]4(C)[C@H]3CC[C@@]21C`, for which the outcome was inactive.
As for `O=C(O)C[C@H](O)C[C@H](O)/C=C/c1c(C2CC2)nc2ccccc2c1-c1ccc(F)cc1`, the AC50 is 1.37 µM (active).
`Cc1ccc2n[nH]nc2c1`: the outcome was inactive.

Source of the values: PubChem BioAssay (EPA / NIEHS).
